Screening results: PubChem, National Center for Advancing Translational Sciences (NCATS)
This is a sample that favours compounds with a hit; in the whole collection about 8% have one here.
KB-3-1 tox = kills parental KB-3-1 adenocarcinoma cells. 400,000 tested, 1.4% active. Potency, µM (series often up to 46.1 µM), usual class: cytotoxic. KB-3-1 viability, CellTiter-Glo ATP luminescence, 72 h; further: on the % scale 0 is the no-effect control and ±100 the full control effect; nearly all actives have a fitted effect of over 60% in size
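Viability of parental KB-3-1 cells, measured by CellTiter-Glo luminescence, followed a 72 h incubation at 37 °C with pinned compounds in phenol-red-free DMEM containing 10% FBS.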
HT1080NT lethal = kills 2HG-producing HT-1080-NT fibrosarcoma cells. 360,000 tested, 1.6% active. HT-1080-NT fibrosarcoma viability, CellTiter-Glo ATP luminescence, 48 h. AID 686970. Potency, µM (series often up to 46.1 µM), for inactives: at the top dose activity, negative = less viability, actives largely listed as cytotoxic;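 further: NT is the 2HG producing partner of a matched IDH1 knockdown line; 0% = DMSO-treated cells and -100% = media-only wells without cells; nearly all actives have a fitted effect of over 55% in size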
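Viability by CellTiter-Glo luminescence after 48 h compound exposure at 37C of HT-1080-NT cells (750/well, RPMI, 5% FBS). % activity scaled between DMSO wells and medium-only wells, then curve-fitted and categorized by curve class.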
HT1080 IDH1KD tx = HT-1080 IDH1 knockdown cell toxicity (counter line); HT-1080 IDH1 knockdown viability, ATP luminescence, 48 h; Potency, µM (top dose mostly 46.1 µM), for the others: at the top dose activity, negative = toxicity, actives largely listed as cytotoxic; 360,000 tested, 2% active;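 further: 0% = DMSO wells and -100% = cell-free medium wells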
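Viability of IDH1-knockdown HT-1080 fibrosarcoma cells was assessed by CellTiter-Glo after 48 h at 37 °C with titrated compound; concentration-effect curves were classified by fit quality and response size.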
SW480 rereplic = induces DNA re-replication in SW480 colon adenocarcinoma cells | SW480 DNA re-replication, Hoechst DNA content imaging, 48 h | 340,000 tested, 1.8% active | Potency, µM (highest dose often 46.1 µM), for the others: at the highest dose re-replication activation, hits mostly activators; further: % of control where 0% means no effect; nearly all actives have a fitted effect of over 55% in size
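250 cells/well; 23 nL cpd via pin tool; 48 hr, 37 C, 5% CO2; Hoechst 40 min; imager read of total nuclear intensity, ex 405/em 500-530 nm.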
KB-V1 cytotox = kills drug-selected multidrug resistant KB-V1 cells | KB-V1 MDR cells viability, CellTiter-Glo, 72 h | Potency, µM (top dose mostly 46.1 µM), most hits filed as cytotoxic | 400,000 tested, 3.4% active; further: on the % scale 0 is the no-effect control and ±100 the full control effect; nearly all actives have a fitted effect of over 60% in size
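Readout: CellTiter-Glo luminescence, 10 min after addition. Cells: KB-V1 MDR subline, 72 h at 37 degrees C with compound. Analysis: corrected, normalized data fitted to concentration-effect curves.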
MCF10A rereplic = inducers of DNA re-replication in MCF 10A breast cells; AID 624296; 350,000 tested, 2.9% active; Potency, µM (titrated, usually from 46.1 µM), inactives show at the top dose activity, positive = re-replication, most hits filed as activators; MCF 10A DNA re-replication, Hoechst nuclear intensity, 48 h; further: % of control where 0% means no effect; nearly all actives have a fitted effect of over 50% in size
Starred values were filed as active, the others as inactive; i = inactive; ? = inconclusive; · = not tested or not shown; [ ] = remark or other dose. The call rests on the fitted dose curve; in most records, active means well fitted curve in the direction sought with a large enough effect; inconclusive means small, poorly fitted or top-dose-only effect, or another doubt; inactive means no such curve, though single readings can be large; an effect the other way counts as inactive or inconclusive. Potency means the concentration at half of the fitted maximal effect.

SMILES	KB-3-1 tox	HT1080NT lethal	HT1080 IDH1KD tx	SW480 rereplic	KB-V1 cytotox	MCF10A rereplic
O=C(CSc1nnc(-c2ccc(Cl)cc2)n1Cc1ccco1)Nc1ccc2c(c1)OCCO2	i	-23%	?	1%	4.1µM*	?
Cc1ccc(OCC(=O)N(C)CC(=O)Nc2ccc(F)cc2)c([N+](=O)[O-])n1	i	6%	2%	3%	i	-4%
COc1ccccc1NC(=O)C1=C(C)Nc2nc3ccccc3n2C1c1cccc(Br)c1 (centres undefined)	i	·	·	·	i	·
CCC(=O)N1CCc2cc(S(=O)(=O)CCC(=O)N3CCN(c4cc(C)ccc4C)CC3)ccc21	i	·	·	·	i	·
COc1ccccc1CNC(=O)c1ccc2c(c1)nc(C)n2-c1cccc(C)c1	i	·	·	·	i	·
O=c1[nH]c(N/N=C/c2ccccc2Br)nnc1-c1ccccc1	i	-1%	-12%	·	i	?
CCc1nnc(NC(=O)CSc2nnc(-c3ccccc3O)n2-c2ccc(C)cc2)s1	?	13µM*	13µM*	?	?	?
Cc1cccc(C)c1OCC(O)CN(Cc1ccccc1O)C1CCCCC1 (centres undefined)	?	9.2µM*	?	?	?	?
O=C(COC(=O)c1cccc(Br)c1)NC(=O)NC1CCCC1	i	?	?	-43%	i	0.46µM*
Cc1ccc(NC(=O)Nc2cn(CC(C)C)c(=O)c3ccccc23)cc1N(C)C	i	·	·	·	i	·
COc1ccc(NC(=O)C2CCCN(c3nnc(C)c4c(C)n(-c5ccccc5)nc34)C2)cc1Cl (centres undefined)	i	·	·	·	i	·
CCOc1cc(CNc2ccc(N3CCOCC3)cc2)cc(Br)c1OCC	?	-18%	?	?	?	?
CSc1nnc(-c2sc3cc(C(F)(F)F)cnc3c2-c2ccccc2)n1C	6.5µM*	?	-27%[9.24 µM]	14%	3.7µM*	4.6µM*
COc1ccc2c(c1)OC[C@H]1[C@H]2N2C(=O)c3ccc(C)cc3NC(=O)[C@@]2(C)[C@H]1c1ccccc1	i	-25%	?	14%	i	27%
O=C1c2ccccc2NC(c2cccc(Cl)c2)N1N=C1CCCCCC1 (centres undefined)	?	15%	8%	-2%	26µM*	27%
COC(=O)c1ccccc1NC(=O)c1sc2nc(C)cc(C)c2c1NC(=O)c1ccccc1Cl	?	·	·	·	i	·
CC(=O)c1ccc(NC(=O)Cn2c(=O)oc3cc(S(=O)(=O)N4CCCCC4)ccc32)cc1	i	·	·	·	i	·
Cc1ccc(-c2cc(NC(=O)COc3ccc(Cl)cc3C)on2)cc1	i	·	·	·	?	·
CC(C)C(=O)NC(=S)Nc1ccc(S(=O)(=O)N(C)Cc2ccccc2)cc1	?	?	21µM*	?	?	?
CCCNC(=O)C1CCN(S(=O)(=O)c2ccc(Br)cc2)CC1	i	-9%	-28%	-1%	16µM*	2%
O=C(CN1c2cccc3cccc(c23)S1(=O)=O)Nc1cccc(S(=O)(=O)N2CCOCC2)c1	i	9%	14%	-4%	18µM*	2%
Cc1ccc(CCC(=O)Nc2ccc(Br)cc2)o1	i	-3%	-29%	15µM*	i	?
CC1CCCC(NC(=S)Nc2ccc(SC(F)F)cc2)C1C (centres undefined)	18µM*	?	?	?	23µM*	?
COc1ccc(-c2cc(C(=O)Nc3ccccc3O)c3ccccc3n2)cc1OC	i	-3%	3%	?	?	10%
Clc1cccc(Cc2c(-c3ccco3)nc3ccc(Cl)cn23)c1	i	23µM*	18µM*	·	i	·
SMILES	KB-3-1 tox	HT1080NT lethal	HT1080 IDH1KD tx	SW480 rereplic	KB-V1 cytotox	MCF10A rereplic
Cc1ccc(OCC(=O)Nc2ccc(OCc3cc(=O)n4cccc(C)c4n3)cc2)cc1C	i	·	·	·	i	·
CNC(=S)N/N=C/c1ccccc1Cl	i	3%	6%	-12%	i	-2%
N/C(=N\NC(=O)c1ccc(F)cc1)c1cc2ccccc2oc1=O	i	-17%	-8%	1%	i	-3%
CC1Oc2ccccc2N(CC(=O)NCCc2ccccc2)C1=O (centres undefined)	i	0%	-2%	-5%	16µM*	-5%
CCOc1ccc(CCNC(=O)c2cn(CC)c3ccc(S(=O)(=O)N4CCc5ccccc5C4)cc3c2=O)cc1OCC	i	·	·	·	i	·
COCCCCC(=NOCCN)c1ccc(C(F)(F)F)cc1	·	·	·	?	·	24%
COc1ccc(C(Nc2cc(C)ccn2)c2ccc3ccc(C)nc3c2O)cc1 (centres undefined)	i	-20%	-8%	?	i	0%
CC(=O)Nc1ccc(C(=O)Nc2ccc(S(=O)(=O)Nc3nccc(C)n3)cc2)cc1	i	7%	3%	?	?	-3%
CCC(c1nnnn1-c1ccc2c(c1)OCCO2)N1CCN(c2ncccn2)CC1 (centres undefined)	i	-1%	2%	·	i	·
CCOC(=O)N1CCC(NC(=O)c2ccc3c(c2)N=C(C)c2ccccc2S3)CC1	i	-14%	-22%	-3%	i	-1%
N#C/C(=C\c1ccccc1C(F)(F)F)C(=O)Nc1ccccc1	i	-4%	-3%	-5%	i	4%
CN(C)S(=O)(=O)c1ccc2c(c1)/C(=C/c1cc3c([nH]1)CCCC3)C(=O)N2	i	13%	-11%	10µM*	?	?
CCOc1ccc2[nH]c(=O)c(CN(Cc3cccs3)Cc3nnnn3C(C)(C)C)cc2c1	i	?	?	29%	21µM*	0%
CCOC(=O)[C@]12CCC=C1N(Cc1cccc3ccccc13)C(=O)[C@H](CC(=O)NCc1ccc(C)o1)C2	i	?	?	·	12µM*	·
Cc1ccc(S(=O)(=O)N2CCN(c3nc(-c4ncco4)nc4ccccc34)CC2)cc1	·	-9%	-7%	·	·	·
COc1cccc(CNC(=O)C2=C(C)C(=O)OC23CCN(C(C)=O)CC3)c1OC	?	·	·	·	i	·
C/C(=N/NC(=O)C1CCN(S(=O)(=O)c2ccc(C)cc2)CC1)c1cccc([N+](=O)[O-])c1	i	10%	-3%	-2%	23µM*	4%
CCc1cc2c(=O)n(Cc3ccco3)c(SCC(=O)NCC3CCCO3)nc2s1 (centres undefined)	?	-30%	-7%	-2%	2.6µM*	3%
C[C@H](CO)N1C[C@H](C)[C@@H](CN(C)CC2CC2)Oc2c(NC(=O)Cc3ccccc3)cccc2C1=O	6.5µM*	26µM*	?	?	?	27%
Cn1c(=O)oc2cc(S(=O)(=O)NC(Cc3ccccc3)C(=O)Nc3ccc(F)c(Cl)c3)ccc21 (centres undefined)	i	·	·	·	i	·
O=C(NC1CCCC1)C(c1ccncc1)N(CC1CCCO1)C(=O)Cn1nnc(-c2cccs2)n1 (centres undefined)	?	16%	4%	0%	23µM*	11%
COc1cc(OC)cc(-c2nnc(SCC(=O)N3CCCc4ccccc43)o2)c1	i	-4%	-2%	5%	i	?
